Where “and” joins values, the source holds several entries; their conditions need not be identical. Identical values can stand only once. Calls of active or inactive are those of the source. How the source made its calls: active means hit-call score of the fitted dose curve at least 0.9, where 1 is the maximum; inactive means score below 0.9.
Read-out: Early growth response protein 1 (EGR1) transcription factor, EGR1 (gene 1958)
Test: LTEA_HepaRG_EGR1: Life Technologies and Expression Analysis (LTEA) Assay for Early growth response protein 1 (EGR1) transcription factor using HepaRG (AID 2283490)
Settings: mRNA level, 48 h; actives raise or lower the signal
Method: LTEA_HepaRG is a cell based, multiplexed-readout assay that uses HepaRG, a human liver cell line, with measurements taken at 48 hours after chemical dosing on a 96-well plate.LTEA_HepaRG_EGR1 is one of 102 assay component(s) measured in the LTEA HepaRG cell culture assay. It is a marker of Cell proliferation, survival, death.Data from the assay component LTEA_HepaRG_EGR1 was analyzed into 1 endpoint. This assay endpoint, LTEA_HepaRG_EGR1, was analyzed with bidirectional fitting relative to DMSO as the negative control and baseline of activity. Using a type of inducible reporter, measures of mRNA induction for gain or loss-of-signal activity can be used to understand regulation of transcription factor activity. To generalize the intended target to other relatable targets, this assay endpoint is annotated to the dna binding intended target family, where the subfamily is zinc finger.
A total of 1060 chemcials from the ToxCast library were tested in eight-point concentration-response experiments. Cell culture and cytotoxicity assays were conducted at Thermo Fisher Scientific's Custom Services facility (Madison, WI). A single lot of human HepaRG cells (Thermo Fisher Scientific, Frederick, MD) was used for the cell culture experiments. 96-well format collagen type I coated plates of human HepaRG cells were prepared using established methods. Briefly, cryopreserved HepaRG cells were thawed, plated at a density of approximately 100,000 cells/well in HepaRG Thaw, Plate, and General Purpose media (HPRG770, Thermo Fisher Scientific), and incubated for 48 hours. 0.5% DMSO was selected as vehicle control to balance the requisite need of DMSO in HepaRG cultures to maintain differentiation (for example, baseline metabolism, proportions of hepatocytes vs. cholangiocytes), while enabling further hepatic receptor pathway activation (for example, PXR and CAR) in response to chemical exposure. 48 hours after plating, the culture medium was replaced with HepaRG Serum-Free Incudtion Media. Cells were exposed to each test chemical in duplicate and maintained in CO2 incubators for another 48 hours. Chemical plates were thawed to room temperature and 200x concentrations of treatment groups were prepared. 8-point conentration-reponse curves were made with the highest exposure at 100 uM, followed by half-log dilutions, all in 0.5% DMSO. Each test plate contained variouse controls, induction positive controls (1mM phenobarbital), cytotoxicity positive controls ([…] aflatoxin B1), vehicle controls (0.5% DMSO), and total lysis controls (0.5% DMSO). Cell morphology images were taken using an Essen IncuCyte FLR automated microscope, with six 96-well plates imaged in about 24 minutes. Images were captured and exported and JPEG files. Spent culture media was transfered to black-well plates for the LDH assay, and remaining media was sorted at -80 C for later use. Cells were treated with RLT buffer and frozen until shipped for gene expression analysis. Total RNA was isolated from the cell suspension in 75 uL of Buffer RLT (Qiagen, Germantown, MD 20874) by Quintiles/Expression Analysis (Durham, NC) using a custom isolation procedure. Total RNA from each plate well was transferred to a preamplification plate. Fluidigm's 96.96 Dynamic ArrayTM (Fluidigm, Amsterdam, the Netherlands) technology was used for gene expression analyses by quantitative reverse transcription polymerase chain reaction (qRT-PCR, performed by Quintiles/Expression Analysis, Durham, NC)89. Standard TaqManTM Assays (Applied Biosystems/ThermoFisher Scientific, Foster City, CA) were used to assess the expression of 93 genes selected based on their selectivity and sensitivity to important hepatic receptors known to be modulated by environmental chemicals; importance in human hepatocyte functionality; and hepatotoxicity. […]

| Compound | outcome | AC50 |
| --- | --- | --- |
| CC(C)(C)[C@@H](O)[C@@H](Cc1ccc(Cl)cc1)n1cncn1 | inactive |  |
| CCOC(=O)c1ccc(O)cc1 | inactive |  |
| CC(=O)[C@H]1CC[C@H]2[C@@H]3CCC4=CC(=O)CC[C@]4(C)[C@H]3CC[C@]12C |  | 50 µM (active) |
| COCCO | inactive |  |
| C=CCOC(Cn1ccnc1)c1ccc(Cl)cc1Cl (stereo not given) | inactive |  |
| COC(=O)CSc1cc(N=c2sc(=O)n3n2CCCC3)c(F)cc1Cl | inactive |  |
| CCCOC(=O)NCCCN(C)C | inactive |  |
| CCCCCCC(C)OC(=O)COc1nc(F)c(Cl)c(N)c1Cl (stereo not given) | inactive |  |
| CCCCOCCOCCOCc1cc2c(cc1CCC)OCO2 | inactive |  |
| CCC(C)OC(=O)N1CCCCC1CCO (stereo not given) | inactive |  |
| OB(O)O | inactive |  |
| CCOC(=O)NCCOc1ccc(Oc2ccccc2)cc1 | inactive |  |
| S=C(S)NCCNC(=S)S.[Mn+2].[S-]C([S-])=NCCN=C([S-])[S-].[Zn+2] |  | 3.58 µM (active) and 2.44 µM (active) and 4.53 µM (active) |
| O=C(O)c1ccccc1 | inactive |  |
| CCCN(CCC)c1c([N+](=O)[O-])cc(C(F)(F)F)c(N)c1[N+](=O)[O-] | inactive |  |
| C#C[C@]1(O)CC[C@H]2[C@@H]3CCC4=CC(=O)CC[C@@H]4[C@H]3CC[C@@]21CC | inactive |  |
| CC(C)CCCCCCc1ccc(O)cc1 | inactive |  |
| CCCN(CCC)C(=O)SCC | inactive |  |
| N#CSCSc1nc2ccccc2s1 | inactive |  |
| O=C(c1ccccc1)C1CCCCC1 | inactive |  |

| Compound | outcome | AC50 |
| --- | --- | --- |
| Cc1nn(C)c(Oc2ccccc2)c1C=NOCc1ccc(C(=O)OC(C)(C)C)cc1 |  | 1.22 µM (active) |
| O=C(c1ccc(O)cc1O)c1ccc(O)cc1O | inactive |  |
| S=C([S-])NCCNC(=S)[S-].[Mn+2] |  | 6.62 µM (active) |
| CCNc1nc(N)nc(Cl)n1 | inactive |  |
| N[C@@H](Cc1cc(I)c(Oc2ccc(O)c(I)c2)c(I)c1)C(=O)O | inactive |  |
| CCCOC(=O)c1ccc(C(=O)OCCC)nc1 | inactive |  |
| CCOC(=O)C(C)Oc1ccc(Oc2nc3ccc(Cl)cc3o2)cc1 (stereo not given) | inactive |  |
| CCCCC(CC)CN1C(=O)C2C3C=CC(C3)C2C1=O (stereo not given) | inactive |  |
| CSC(=O)c1cccc2nnsc12 | inactive |  |
| CCCCC(CC)COC(=O)c1ccccc1C(=O)O (stereo not given) | inactive |  |
| Oc1ccc(C(c2ccc(O)cc2)C(Cl)(Cl)Cl)cc1 |  | 77.7 µM (active) |
| CCN(CC)C(=O)c1cccc(C)c1 | inactive |  |
| O=C(Nc1ccc([N+](=O)[O-])cc1Cl)c1cc(Cl)ccc1O |  | 1.76 µM (active) |
| CC(C)(c1ccc(O)cc1)c1ccc(O)cc1 | inactive |  |
| CCCCOC(=O)[C@@H](C)Oc1ccc(Oc2ccc(C(F)(F)F)cn2)cc1 | inactive |  |
| COC(=O)c1ccccc1C(=O)O | inactive |  |
| CC1(C)C(C=C(Cl)Cl)C1C(=O)OCc1cccc(Oc2ccccc2)c1 (stereo not given) | inactive |  |
| CCCCCOC(=O)COc1cc(N2C(=O)C3=C(CCCC3)C2=O)c(F)cc1Cl | inactive |  |
| CC(=O)S[C@@H]1CC2=CC(=O)CC[C@]2(C)[C@H]2CC[C@@]3(C)[C@@H](CC[C@@]34CCC(=O)O4)[C@H]12 | inactive |  |
| C[C@]12CC[C@@H]3c4ccc(O)cc4C[C@@H](CCCCCCCCCS(=O)CCCC(F)(F)C(F)(F)F)[C@H]3[C@@H]1CC[C@@H]2O (stereo not given in full) |  | 0.119 µM (active) |

Reference: PubChem BioAssay (EPA / NIEHS)
